Compounds without any hit were thinned out: in the full panel of roughly 83,000, 20% have a hit.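 Single-dose data. Exposure time 48 hours. Values below 10 considered active.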 Active and inactive are the calls of the source.
Key:
Experiment in all cases: NCI-60 one-dose screen, 48 h (100 = growth as untreated, 0 = no growth, -100 = all killed)
Settings in all cases: 10 µM unless noted
SR leukemia = system: SR leukemia
RPMI-8226 leukemia = system: RPMI-8226 leukemia
OVCAR-8 ovarian = system: OVCAR-8 ovarian
OVCAR-5 ovarian = system: OVCAR-5 ovarian
OVCAR-4 ovarian = system: OVCAR-4 ovarian
SK-OV-3 ovarian = system: SK-OV-3 ovarian
IGROV1 ovarian = system: IGROV1 ovarian
OVCAR-3 ovarian = system: OVCAR-3 ovarian
HS 578T breast = system: HS 578T breast
NCI/ADR-RES ovarian = system: NCI/ADR-RES ovarian
T-47D breast = system: T-47D breast
BT-549 breast = system: BT-549 breast
MDA-MB-435 melanoma = system: MDA-MB-435 melanoma
SW-620 colon = system: SW-620 colon
MCF7 breast = system: MCF7 breast
HCT-116 colon = system: HCT-116 colon
HCC-2998 colon = system: HCC-2998 colon
KM12 colon = system: KM12 colon

Measured: growth

CCc1c(C)c2cc3nc(NCc4ccccc4)oc3c(C)c2oc1=O
inactive: SR leukemia 73.5% | RPMI-8226 leukemia 71.6% | OVCAR-8 ovarian 62.5% | OVCAR-5 ovarian 89.7% | OVCAR-4 ovarian 33.9% | SK-OV-3 ovarian 39.5% | IGROV1 ovarian 76.2% | OVCAR-3 ovarian 87% | HS 578T breast 67.1% | NCI/ADR-RES ovarian 51.2% | T-47D breast 47.2% | BT-549 breast 32.6% | MDA-MB-435 melanoma 47.7% | SW-620 colon 95.8% | MCF7 breast 73.1% | HCT-116 colon 57.2% | HCC-2998 colon 79.6% | KM12 colon 83.5%

O=[N+]([O-])c1ccc(NS(=O)(=O)c2cc(Cl)ccc2Cl)c2ccccc12
inactive: SR leukemia 60.1% | RPMI-8226 leukemia 14.1% | OVCAR-8 ovarian 79.5% | OVCAR-5 ovarian 89.1% | OVCAR-4 ovarian 54% | SK-OV-3 ovarian 59.6% | IGROV1 ovarian 82.3% | OVCAR-3 ovarian 33.7% | HS 578T breast 54.3% | NCI/ADR-RES ovarian 59.3% | T-47D breast 56% | BT-549 breast 48% | MDA-MB-435 melanoma 52.3% | SW-620 colon 64.4% | MCF7 breast 46.4% | HCT-116 colon 45% | HCC-2998 colon 32.2% | KM12 colon 40.5%

COc1ccc2c(c1)OC(N)=C(C#N)C2c1ccc(F)cc1 (centres undefined)
inactive: SR leukemia 18.1% | OVCAR-8 ovarian 34.4% | OVCAR-5 ovarian 56.4% | OVCAR-4 ovarian 69% | SK-OV-3 ovarian 16.6% | IGROV1 ovarian 53.1% | OVCAR-3 ovarian 16.9% | HS 578T breast 18.8% | NCI/ADR-RES ovarian 26% | T-47D breast 40.7% | BT-549 breast 20.1% | SW-620 colon 18.6% | MCF7 breast 18.1% | HCT-116 colon 24.9% | HCC-2998 colon 54.5% | KM12 colon 26.4%
active: RPMI-8226 leukemia 6.87% | MDA-MB-435 melanoma -4.14%

CCc1cccc(C)c1NC(=O)c1sc2nc3c(cc2c1N)CCCCC3
inactive: SR leukemia 14.4% | RPMI-8226 leukemia 12.2% | OVCAR-8 ovarian 28.9% | OVCAR-5 ovarian 45% | OVCAR-4 ovarian 63.9% | SK-OV-3 ovarian 36.9% | IGROV1 ovarian 46.5% | HS 578T breast 36% | NCI/ADR-RES ovarian 14.2% | T-47D breast 46.7% | BT-549 breast 58.3% | SW-620 colon 23.8% | MCF7 breast 18.9% | HCT-116 colon 21.1% | HCC-2998 colon 54.7% | KM12 colon 23%
active: OVCAR-3 ovarian 3.96% | MDA-MB-435 melanoma -16.9%

COc1cc(/C=C/C(=O)c2ccc(Oc3ncnc4ccccc34)cc2)cc(OC)c1OC
inactive: SR leukemia 38.1% | RPMI-8226 leukemia 24.3% | OVCAR-8 ovarian 74.9% | OVCAR-5 ovarian 88.2% | OVCAR-4 ovarian 73.6% | SK-OV-3 ovarian 83.6% | IGROV1 ovarian 66.5% | OVCAR-3 ovarian 35.6% | HS 578T breast 97.1% | NCI/ADR-RES ovarian 70.3% | T-47D breast 35.9% | BT-549 breast 58% | MDA-MB-435 melanoma 50.6% | SW-620 colon 53.2% | MCF7 breast 27% | HCT-116 colon 52.8% | HCC-2998 colon 108% | KM12 colon 19.4%

C=C1C(=O)O[C@H]2[C@H]1CC/C(COC(=O)c1ccc3ccccc3c1)=C\CC[C@@]1(C)O[C@@H]21
inactive: SK-OV-3 ovarian 82.6% | HCC-2998 colon 42% | KM12 colon 32.8%
active: SR leukemia -19.4% | RPMI-8226 leukemia -39.3% | OVCAR-8 ovarian -21.4% | OVCAR-5 ovarian -52.9% | OVCAR-4 ovarian -36.7% | IGROV1 ovarian -75.1% | OVCAR-3 ovarian -93.1% | HS 578T breast 3.13% | NCI/ADR-RES ovarian -37.7% | T-47D breast -55.2% | BT-549 breast -55.2% | MDA-MB-435 melanoma -73.8% | SW-620 colon -37.9% | MCF7 breast -36.1% | HCT-116 colon -90.6%

CC(C)(C)OC(=O)N1CCN(CCn2cc(C(F)(F)F)c3c(Cl)ncnc32)CC1
active: SR leukemia -17.8% | OVCAR-8 ovarian -61.4% | IGROV1 ovarian -69.5%
inactive: RPMI-8226 leukemia 86.3% | OVCAR-5 ovarian 108% | OVCAR-4 ovarian 103% | SK-OV-3 ovarian 96.9% | OVCAR-3 ovarian 85.2% | HS 578T breast 82.5% | NCI/ADR-RES ovarian 104% | T-47D breast 90.3% | BT-549 breast 118% | MDA-MB-435 melanoma 47.1% | SW-620 colon 12% | MCF7 breast 87.4% | HCT-116 colon 12.1% | HCC-2998 colon 86.1% | KM12 colon 95.9%

COc1cc(Br)c(-c2nc(-c3ccccc3)c(-c3ccccc3)n2Cc2ccccc2)cc1OC
inactive: SR leukemia 47.3% | RPMI-8226 leukemia 40.8% | OVCAR-8 ovarian 55% | OVCAR-5 ovarian 77.1% | OVCAR-4 ovarian 48.6% | SK-OV-3 ovarian 39.5% | IGROV1 ovarian 49.4% | OVCAR-3 ovarian 68.6% | HS 578T breast 88.7% | NCI/ADR-RES ovarian 48.9% | T-47D breast 35.8% | BT-549 breast 75.9% | MDA-MB-435 melanoma 59.8% | SW-620 colon 73.4% | MCF7 breast 38.3% | HCT-116 colon 30.3% | HCC-2998 colon 67.9% | KM12 colon 49.6%

Source: PubChem BioAssay (NCI)
